Structures are written as SMILES. Calls of active or inactive are those of the source. The calls were made as follows: active = hit-call score of the fitted dose curve at least 0.9, where 1 is the maximum; inactive = score below 0.9.

A short description of the assay: ATG_NF_kB_CIS: Attagene CIS-FACTORIAL HepG2 Assay for human Nuclear Factor Kappa B (NF-kB) (AID 2282991). The conditions noted are these: HepG2 Attagene cis-factorial NF-kB reporter mRNA; actives raise or lower the signal. As for the experimental part: ATG_CIS is a cell-based, multiplexed-readout assay that uses HepG2, a human liver cell line, with measurements taken at 24 hours after chemical dosing in a 24-well plate.ATG_NF_kB_CIS is one of 52 assay component(s) measured or calculated from the ATG_CIS assay. It is designed to make measurements of mRNA induction, a form of inducible reporter, as detected with fluorescence intensity signals by Reverse transcription polymerase chain reaction (RT-PCR) and Capillary electrophoresis technology.Data from the assay component ATG_NF_kB_CIS was analyzed into 1 assay endpoint. This assay endpoint, ATG_NF_kB_CIS, was analyzed with bidirectional fitting relative to DMSO as the negative control and baseline of activity. Using a type of inducible reporter, measures of mRNA for gain or loss-of-signal activity can be used to understand the reporter gene at the transcription factor-level as they relate to the gene NFKB1. Furthermore, this assay endpoint can be referred to as a primary readout, because this assay has produced multiple assay endpoints where this one serves a reporter gene function. To generalize the intended target to other relatable targets, this assay endpoint is annotated to the dna binding intended target family, where the subfamily is NF-kappa B.
Human liver HepG2 cells are transiently transfected with multiple reporter transcription units (MRTUs) in 6-well plates using FuGene 6 reagent (Roche; 3 ml FuGene/1 mg DNA). The MRTU constructs are regulated by a cis-regulating element (promoter). […] A major difference between the CIS and TRANS system is that in CIS activities of endogenous TFs are measured, whereas the TRANS assay evaluates changes in activities of exogenous, chimeric NR-Gal4 proteins. […] At the end of 24 hour incubation, total RNA was isolated using TriZol reagent (Invitrogen). The isolated RNA is then reverse-transcribed using oligo(dT) primer and Mo-MLV reverse transcriptase (Invitrogen) with DNAse I (Ambion) treatment for 30 min. The one-tenth of the produced cDNA was amplified by PCR using Taq DNA polymerase (Invitrogen) and two reporter sequence-specific primers. The PCR products were fluorescently labeled by primer extension with 6-arboxyfluorescein (6-FAM) 5'-labeled reporter sequence-specific primer (2 min at 95 C, 20 s at 68 C and 10 min at 72 C) and these products were digested with 5U of HpaI (New England Biolabs) for 2h at 37 C. The fragments were purified using Qiaquick PCR columns (Qiagen), analyzed on an ABI 3130xL genetic analyzer (Applied Biosystems) with peak positions identified by using a set of X-rhodamine (ROX)-labeled MapMarker1000 molecular weight standards (BioVentures). The raw capillary electrophoresis data was processed using Attagraph software (Attagene).
Consider `CC(CO)c1ccccc1` (stereo not given), for which the call was inactive.

For the compound `COC(=O)c1ccc(C(=O)OC)cc1`, the compound was called inactive.

For `CC(=O)c1ccc(C)cc1`, the outcome was inactive.

For the compound `N#CCCCC(C#N)CCC#N` (stereo not given), the outcome was inactive.

Broadly, the AC50 is the midpoint of the concentration-response curve, whichever way the signal moves. For the compound `CN(C)CCC=C1c2ccccc2CCc2ccccc21`, the AC50 is 13.4 µM (active).

Regarding `C=C(C)C(=O)OCCC(C)OC(=O)C(=C)C` (stereo not given), the call was inactive.

For the compound `C1=COCCC1`, the result was inactive.

In the case of `CN(C)C(=O)Nc1ccccc1`, the result was inactive.

Take `COc1ccc2[nH]cc(CCNC(C)=O)c2c1`: the outcome was inactive.

On to `CCC(C)(C)C1CCC(OC)CC1` (stereo not given), for which the outcome was inactive.

For `CC(CCO)CC(C)(C)C` (stereo not given), the outcome was inactive.

As to `CC(C)CCOC(=O)CC(C)C`, the compound was called inactive.

Take `CC(=O)CC(C)(C)C1CCCCC1`: the outcome was inactive.

Regarding `CCCCCC#CC(=O)OC`, the AC50 is 23.1 µM (active).

`CCC(C)C1CCCCC1=O` (stereo not given): the result was inactive.

Regarding `CC(=O)OCC=C(C)CCC=C(C)CCC=C(C)C`, the call was inactive.

For `CCCCCC1CCC(=O)O1` (stereo not given), the call was inactive.

With `CCCCCCCCSCc1cc(C)c(O)c(CSCCCCCCCC)c1`, the compound was called inactive.

`Cc1cccc(O)c1`: the call was inactive.

Turning to `O=Cc1ccccc1O`, the result was inactive.

As for `CC(C)(O)C(=O)c1ccc(OCCO)cc1`, the compound was called inactive.

Regarding `CC1(C)CC(=O)CC(C)(C)N1`, the compound was classed as inactive.

As for `CC(C)(C)c1cccc(O)c1`, the compound was classed as inactive.

In the case of `CCCCOCC(C)OCC(C)O` (stereo not given), the call was inactive.

Take `OC[C@H]1O[C@@H](O[C@H]2[C@H](O)[C@@H](O)[C@H](O)O[C@@H]2CO)[C@H](O)[C@@H](O)[C@H]1O`: the compound was classed as inactive.

Regarding `O=C(c1ccc(OCCN2CCCCC2)cc1)c1c(-c2ccc(O)cc2)sc2cc(O)ccc12`, the outcome was inactive.

As for `CC(C)=CC(=O)O`, the result was inactive.

With `O=S1(=O)CC(Cl)(Cl)C(Cl)(Cl)C1`, the result was inactive.

Consider `CCCCCCOc1ccc(O)cc1`, for which the call was inactive.

Take `C1COCO1`: the compound was classed as inactive.

On to `C=C(C)C(=O)OCCC[Si](OC)(OC)OC`, for which the call was inactive.

For the compound `OCC=Cc1ccccc1`, the compound was classed as inactive.

For `CCNC(=S)NCC`, the compound was called inactive.

Consider `CC(=O)CCc1ccc(O)cc1`, for which the compound was classed as inactive.

As to `CCC(C)(C)c1cc(O)c(C(C)(C)CC)cc1O`, the AC50 is 60.4 µM (active).

As to `CC(=O)Nc1cc(S(=O)(=O)O)cc2cc(S(=O)(=O)O)c(N=Nc3ccccc3)c(O)c12`, the outcome was inactive.

In the case of `O=C1OCc2ccccc21`, the compound was called inactive.

Consider `CCCCCC(=O)O[C@]1(C(C)=O)CC[C@H]2[C@@H]3CCC4=CC(=O)CC[C@]4(C)[C@H]3CC[C@@]21C`, for which the compound was classed as inactive.

Turning to `CCCCCCCCOC(=O)c1ccc(O)cc1`, the call was inactive.

Turning to `C=CCOC(=O)/C=C\C(=O)OCC=C`, the concentration at half-maximal activity (AC50) was 15.8 µM (active).

These data come from PubChem BioAssay (EPA / NIEHS).
